From PubChem BioAssay (NCI) come the findings set out here.

Among the test systems are SK-MEL-2 melanoma; EKVX NSCLC; SN12C renal; UO-31 renal; TK-10 renal; ACHN renal; CAKI-1 renal; A498 renal; CCRF-CEM leukemia; MOLT-4 leukemia.
Common to all, as to assay: NCI-60 one-dose screen, 48 h (100 = growth as untreated, 0 = no growth, -100 = all killed)
What all share (settings): 10 µM unless noted

SMILES strings stand for the structures. The panel holds about 83,000 compounds, 20% with a hit somewhere; the sample as a whole holds those more often.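 Step 1: grow cells in 96-well plates. Step 2: add test compound at a single concentration. Step 3: incubate 48 h. Step 4: record percent growth.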 A number with no mark means an inactive call. Calls of active or inactive are those of the source. Rule for the calls: active = growth percent below 10; inactive = the rest.

For `O=C(c1ccc(C(F)(F)F)c(Cl)c1)N(Cc1ccc(Cl)cc1)c1ccc(-c2cc(C(F)(F)F)[nH]n2)c(O)c1`, the growth is -18.3% (active) in the test with SK-MEL-2 melanoma; 0.0577% (active) in the test on EKVX NSCLC; 14.6% in the test on SN12C renal; 5.66% (active) in the test on UO-31 renal; 5.25% (active) in the test with TK-10 renal; 3.03% (active) in the test on ACHN renal. The growth is 1.19% (active) with CAKI-1 renal, -21.4% (active) with A498 renal, 10.4% with CCRF-CEM leukemia and 9.19% (active) in the test with MOLT-4 leukemia.

Take `Nc1ccc(C(OC(=O)c2cc3ccccc3c(Cc3c(O)c(C(=O)OC(c4ccc(N)cc4)(c4ccc(N)cc4)c4ccc(N)cc4)cc4ccccc34)c2O)(c2ccc(N)cc2)c2ccc(N)cc2)cc1`: the growth with SK-MEL-2 melanoma is -17.2% (active); in the test with EKVX NSCLC, -5.75% (active); in the test on SN12C renal, -2.33% (active); with UO-31 renal, 29%; in the test with TK-10 renal, 44.6%; with ACHN renal, 47.5%. The growth was 11.3% in the test on CAKI-1 renal, -3.31% (active) in the test with A498 renal, 21.6% with CCRF-CEM leukemia and 21% in the test on MOLT-4 leukemia.

In the case of `O=C(NC1CC1)c1ccc(-c2nc3ccc4[nH]ncc4c3c3c2CCCC3)cc1`, the growth with SK-MEL-2 melanoma was 2.88% (active); with EKVX NSCLC, 55.6%; in the test on SN12C renal, 48.4%; in the test with UO-31 renal, 25.9%; in the test on TK-10 renal, 8.68% (active); in the test on ACHN renal it was 17.1%. For the same compound, the growth is 0.658% (active) in the test with CAKI-1 renal, -5.47% (active) in the test on A498 renal, 29.7% in the test on CCRF-CEM leukemia and 38.8% in the test with MOLT-4 leukemia.

For the compound `Cc1ccc(NC(=O)Cn2nncc2CN2C(=O)CSC2=O)cc1C`, the growth in the test with SK-MEL-2 melanoma is 102%; in the test with EKVX NSCLC it was 91.3%; in the test on SN12C renal, 105%; in the test on UO-31 renal, 91.6%; with TK-10 renal it was 98.8%; in the test with ACHN renal it was 100%. Moreover, the growth in the test with CAKI-1 renal was 96.8%; with A498 renal, 93.3%; in the test with CCRF-CEM leukemia, 106%; in the test on MOLT-4 leukemia, 103%.

Turning to `COc1cc(NC(C)CCCN)c2ncccc2c1Sc1ccc(Cl)cc1` (stereo not drawn), the growth in the test on SK-MEL-2 melanoma is 102%; with EKVX NSCLC it was 71.9%; in the test with SN12C renal, 64.9%; with UO-31 renal, 40.1%; in the test with TK-10 renal it was 78.6%; in the test with ACHN renal, 74.8%. Besides, the growth was 50.2% in the test on CAKI-1 renal, 55.9% in the test with A498 renal, 44.7% in the test on CCRF-CEM leukemia and 31.7% in the test on MOLT-4 leukemia.

As for `CCN(CC)c1ccc2nc3c4ccccc4c(=O)cc-3n(-c3ccccc3)c2c1`, the growth in the test on SK-MEL-2 melanoma was -37.2% (active); in the test on EKVX NSCLC it was -4.16% (active); with SN12C renal it was 13.2%; in the test on UO-31 renal it was -26.2% (active); with TK-10 renal it was 13.6%; with ACHN renal, -1% (active). In addition, the growth with CAKI-1 renal is -17.8% (active); in the test on A498 renal, 17.6%; with CCRF-CEM leukemia, 15.7%; in the test with MOLT-4 leukemia, 2.41% (active).

`CCCCN(CCCC)CCC(O)c1cc2ccc(C(F)(F)F)cc2c2cc(C(F)(F)F)ccc12` (stereo not drawn): the growth in the test on SK-MEL-2 melanoma was 55%; with EKVX NSCLC, 70%; in the test with SN12C renal, 46.9%; with UO-31 renal, 19.6%; in the test on TK-10 renal, 74.4%; in the test on ACHN renal it was 49.9%. For the same compound, the growth in the test with CAKI-1 renal is 38.6%; with A498 renal it was 56.4%; with CCRF-CEM leukemia it was 36.2%; with MOLT-4 leukemia, 28.7%.

Take `COc1ccc(NC(=O)/C=C/c2ccc(NC(=O)N3CCCC3)cc2)cn1`: the growth is 104% in the test on SK-MEL-2 melanoma; 92.8% in the test on EKVX NSCLC; 98.7% in the test on SN12C renal; 100% with UO-31 renal; 104% in the test with TK-10 renal; 114% in the test with ACHN renal. Moreover, the growth in the test with CAKI-1 renal was 100%; with A498 renal, 99.4%; in the test with CCRF-CEM leukemia, 97%; in the test with MOLT-4 leukemia it was 101%.

For `COC(=O)/C=C/c1cc(OC(C)=O)c2c(c1)[C@@H](C(=O)OC)[C@H](c1ccc(OC(C)=O)c(OC(C)=O)c1)O2`, the growth was 37.9% in the test with SK-MEL-2 melanoma; 34.2% in the test on EKVX NSCLC; 24.2% with SN12C renal; 39.3% in the test with UO-31 renal; 48.5% with TK-10 renal; 24.3% with ACHN renal. For the same compound, the growth with CAKI-1 renal is 17.9%; in the test on A498 renal it was -14.3% (active); with CCRF-CEM leukemia it was 6.74% (active); in the test on MOLT-4 leukemia, 14.9%.

For the compound `O=C(/C=C/c1cc([N+](=O)[O-])ccc1Cl)c1ccccc1`, the growth was 107% in the test on SK-MEL-2 melanoma; 84.6% with EKVX NSCLC; 80.8% with SN12C renal; 70.8% in the test with UO-31 renal; 112% with TK-10 renal; 91.2% in the test on ACHN renal. Besides, the growth was 73.2% in the test on CAKI-1 renal, 68.7% in the test with CCRF-CEM leukemia and 78% in the test on MOLT-4 leukemia.

Take `CC(C)c1ccc(Cn2ccc3c4c(N)nc(NC5CC5)nc4ccc32)cc1`: the growth with SK-MEL-2 melanoma was -82.6% (active); in the test on EKVX NSCLC, -84.2% (active); in the test on SN12C renal, -91.5% (active); with UO-31 renal, -99% (active); in the test with TK-10 renal it was -97.2% (active); in the test with ACHN renal, -98.9% (active). In addition, the growth was -98.6% (active) with CAKI-1 renal, -82.3% (active) in the test on A498 renal, -16.3% (active) in the test with CCRF-CEM leukemia and -42.8% (active) with MOLT-4 leukemia.

On to `COc1cc(OC)cc(-c2n/c(=C\c3c(O)[nH]c4ccc(Cl)cc34)cc3c2=Nc2ccccc2-3)c1`, for which the growth in the test on SK-MEL-2 melanoma is 100%; with EKVX NSCLC, 91.9%; with SN12C renal, 93.5%; with UO-31 renal, 66.4%; in the test on TK-10 renal it was 116%; with ACHN renal it was 81.3%. The values for the growth with CAKI-1 renal, with A498 renal and with MOLT-4 leukemia were 82.1%, 94.2% and 30.5%, respectively.

Regarding `COCCCNCC(=O)Nc1c(C)cccc1C`, the growth in the test on SK-MEL-2 melanoma was 112%; in the test with EKVX NSCLC it was 104%; in the test with SN12C renal it was 104%; in the test on UO-31 renal, 88.4%; in the test with TK-10 renal it was 113%; with ACHN renal, 102%. The growth in the test on CAKI-1 renal is 105%; in the test on A498 renal it was 110%; in the test with CCRF-CEM leukemia, 98.6%; in the test with MOLT-4 leukemia, 103%.
